# Screening data: PubChem, several laboratories
# This is a sample that favours compounds with a hit; in the whole collection about 2.3% have one here.
# MIN6 prolif-1: MIN6 beta-cell proliferation induction | MIN6 cells proliferation, ATPlite luminescence, 48 h; cells starved in 0.2% serum; 100% = growth in 10% serum | proliferation, % at 10 µM | actives 0.29% (n = 330,000);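 active = compounds whose signal lies at least 3.5 SD above the mean of all wells on their plate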;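 also: 0% = DMSO-treated cells in low-serum medium and 100% = 10% serum control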
# H9c2 TAG inh: inhibitors of triacylglycerol accumulation; actives 0.66% (n = 230,000); H9c2 cells, Nile Red lipid (TAG) fluorescence; cells loaded with 200 µM oleic acid; inhibition, % at 12.5 µM;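 active = pattern-corrected inhibition of lipid staining of at least 50% with the nuclear-stain viability signal not falling by more than 50%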;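 also: 0% = DMSO wells and 100% = triacsin C control wells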
# aDG glyco act: alpha-DG glycosylation activation | Pro5-aDG cells, alpha-DG glycosylation AlphaScreen (IIH6); 0% Pro5, 100% B10-LARGE cell signal | activation, % at 10 µM | actives 0.22% (n = 360,000) | AID 624168;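 active = activation of at least 8% versus controls, or a plate z-score of at least 8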;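 also: Pro5 are CHO cells carrying HIG-tagged alpha-DG that lacks glycosylation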
# Cardio protect: protects H9c2 cardiomyocytes from peroxide injury | actives 0.63% (n = 360,000) | H2O2 injury protection, ATPLite, 2 h | protection from H2O2 cell death, % at 20 µM;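 active = compounds giving at least 50% protection of heart cells from peroxide-induced death in the single-dose screen, raw or plate-pattern-corrected value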;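 also: 0% = DMSO wells with peroxide and 100% = DMSO wells without peroxide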
# m-calpain inh: blocks pig calpain II enzyme activity | AID 1236 | inhibition, % at 16 µM | actives 0.37% (n = 220,000) | purified calpain II, fluorogenic peptide substrate, 30 min;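 active = inhibition above about 50%, limit read from the data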
# FAS TE block: FAS thioesterase (human) inhibition | actives 0.67% (n = 360,000) | AID 602261 | P49327 | inhibition, % at 15 µM | recombinant FAS-TE, OMFH fluorogenic substrate, fluorescence endpoint;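 active = compounds whose normalised, plate-corrected inhibition of enzyme fluorescence in the single-dose primary screen is 50% or more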;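 also: 0% = DMSO with enzyme and 100% = substrate without enzyme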
# MIN6 prolif-2: confirmation of inducers of beta-cell replication in MIN6 cells; 920 tested, under 10 active; proliferation increase, % at 50 µM; MIN6 beta-cell proliferation, ATPlite luminescence, 48 h; cells kept in 0.2% serum; scaled between 0.2% and 10% serum; shares compounds with MIN6 prolif-1;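 active = proliferation increase above 40% at any of the four tested concentrations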
# An asterisk follows results filed as active; · = no result given.
SMILES,MIN6 prolif-1,H9c2 TAG inh,aDG glyco act,Cardio protect,m-calpain inh,FAS TE block,others
CCOC(=O)c1c(N)sc2c1CCN(CCc1ccccc1)C2,7.5*,-6.5,-0.1,-8.4,·,-15.9,MIN6 prolif-2=-6.4
CCc1nc2ccccc2c(C(=O)Nc2cc(C)ccc2C)c1C,5.8*,·,0.0,1.0,·,-1.7,MIN6 prolif-2=-1.5
C=CCNc1nc(N)c([N+](=O)[O-])c(NCc2ccccc2)n1,8.3*,·,-0.1,-21.7,·,4.8,MIN6 prolif-2=2.4
COc1ccc(CNc2cc([N+](=O)[O-])ccc2OC)cc1,0.2,·,-0.2,-5.9,3.9,33.6,
CCOc1ccccc1N(CC(=O)NCCc1ccc(OC)c(OC)c1)S(=O)(=O)c1ccccc1,7.1*,·,0.0,2.2,·,1.7,MIN6 prolif-2=-0.8
COc1ccc(C(=O)N=C2SC3CS(=O)(=O)CC3N2c2ccc(N(C)C)cc2)cc1OC (centres undefined),14.2*,·,0.2,1.3,·,-8.0,MIN6 prolif-2=3.1
CCc1ccccc1NC(=O)COC(=O)c1cccs1,8.1*,·,0.2,0.0,·,-2.2,MIN6 prolif-2=1.8
COc1ccc(N2CCN(C(=O)COc3ccc(S(=O)(=O)N4CCOCC4)cc3C)CC2)cc1,0.0*,·,-0.1,-5.7,·,0.7,MIN6 prolif-2=5.3
COC(=O)c1ccc2c(c1)NC(=O)C1CCCN21 (centres undefined),-1.0,·,0.1,32.5,-63.3,-2.1,
CCOc1nc(Nc2ccccc2F)nc(OCC)n1,5.0*,-11.9,0.0,-5.4,·,-1.8,MIN6 prolif-2=-2.2
Cc1c(NS(=O)(=O)c2cccc(C(=O)O)c2)c(=O)n(-c2ccccc2)n1C,4.9*,·,0.1,4.5,·,-6.9,MIN6 prolif-2=-4.1
CCCCC1Cc2[nH]c(=S)[nH]c(=O)c2C(c2cccc3ccccc23)O1 (centres undefined),·,·,0.1,·,·,6.6,
CCOc1ccc(N=Nc2ccc(O)c3ncccc23)cc1,-5.1,·,-0.3,27.1,·,0.1,
Cn1c(=O)c2cn(-c3ccccc3)cc2n(C)c1=O,5.4*,0.8,0.1,-5.8,4.4,-3.8,MIN6 prolif-2=1.0
O=C(CN(Cc1ccccc1Cl)C(=O)c1csnn1)NCCc1ccccc1,6.0*,·,0.2,-2.4,·,-0.1,MIN6 prolif-2=-3.7
COc1ccc(-c2ccc(C(=O)NCC3CCOCC3)c3occc23)c(C)c1,·,1.0,1.8,-8.5,·,-2.0,
O=C(CCn1nc(-c2ccccc2)ccc1=O)N1CCN(c2ccccc2)CC1,-0.4,·,0.0,2.3,·,-3.4,
CCC1CCCCN1CCCNC(=O)c1csc2c1CCCCC2 (centres undefined),1.4,·,-0.2,0.0,·,-1.8,
COC(=O)[C@@]12C[C@@H](CC(=O)NCCC(C)C)C(=O)N(Cc3ccccc3)C1=CCC(C)(C)C2,·,·,0.7,·,·,·,
O=C(NNC(=O)C1CC(c2cccnc2)=NO1)Nc1cccc(F)c1 (centres undefined),5.6*,-4.7,-0.3,-0.2,-22.3,-6.0,MIN6 prolif-2=1.4
CCOc1cc(-c2nc(-c3cc(OC)c(OC)c(OC)c3)no2)cc(OCC)c1OCC,6.5*,·,·,·,·,·,MIN6 prolif-2=2.9
C[C@@H]1C[C@@H]2OC(=O)[C@]3(C)[C@H]2[C@@H](OC3(C)O)[C@]2(C)C(=O)CC[C@H]12 (some centres undefined),10.8*,·,·,·,6.0,·,MIN6 prolif-2=0.5
O=C(CNC(=O)c1ccccc1F)Nc1ccccc1C(F)(F)F,-1.9,-2.1,0.0,2.6,-13.6,-6.1,
COc1ccccc1N1CCN(C(=O)c2noc(C(C)C)c2[N+](=O)[O-])CC1,-0.7,·,-0.1,1.1,·,-2.1,
O=C1C=C(Nc2ccccc2)C(=O)c2ccccc21,-5.8,·,2.9,-16.2,57.2*,7.6,
SMILES,MIN6 prolif-1,H9c2 TAG inh,aDG glyco act,Cardio protect,m-calpain inh,FAS TE block,others
C/C(=N\NC(=O)c1nnn(-c2nonc2N)c1CSc1ccc(Cl)cc1)c1cccnc1,-3.5,·,-0.2,25.3,·,16.5,
CCOc1ccc(Cl)cc1-c1cc(C(=O)NC(C)C)[nH]n1,·,25.2,0.0,4.5,·,-1.2,
Cc1cc(C)c(C#N)c(SCc2ccc(F)cc2)n1,0.8,-3.4,0.3,-6.4,-15.5,24.7,
COc1ccc(C(C(=O)NCc2ccccc2)N(C(=O)c2snc(C(N)=O)c2N)c2ccccc2OC)cc1OC (centres undefined),21.6*,·,0.1,-1.4,·,3.8,MIN6 prolif-2=-1.9
CCc1cc(Cn2nc(-c3ccccc3C)cc2C(=O)O)on1,1.2,1.7,-0.3,-2.4,·,-8.6,
O=C(c1ccsc1)N1CCCC(Nc2cccc(F)c2)C1 (centres undefined),11.6*,-2.4,0.0,1.9,·,-9.2,MIN6 prolif-2=-1.5
O=C(NCc1cccs1)c1cccnc1Cl,0.0*,·,0.0,7.2,-5.7,-6.9,MIN6 prolif-2=1.3
O=C1OCCN1C(=O)[C@H]1[C@H](c2ccccc2)C(c2cccc(Cl)c2)=NN1c1ccc(Br)cc1,·,1.3,0.5,4.3,·,48.9,
CN(c1nc2nonc2nc1NC1CC1)C1CCOC1 (centres undefined),7.6*,2.7,-0.1,6.4,5.6,-3.0,MIN6 prolif-2=-1.3
CCCn1cnc2scc(-c3ccc(C)cc3)c2c1=O,14.1*,-0.6,0.4,-2.4,7.7,-7.2,MIN6 prolif-2=-2.5
CCOC(=O)c1c(C)nc2sc3c(=O)n(-c4ccc(OC)cc4)nnc3c2c1-c1ccc(OC)cc1,-1.0,-16.4,-0.5,20.5,-30.4,25.1,
CCN1C(c2ccc(F)cc2)=CS/C1=C(/C#N)c1nnc2n1-c1ccccc1SC2,·,0.5,-0.1,-0.6,·,8.0,
CCOC(=O)c1c(N)sc2c1CCC(C)C2 (centres undefined),-2.6,4.5,-0.3,-4.2,30.1,3.7,
Nc1cc(=O)[nH]c(SCC(=O)c2ccc(F)cc2)n1,8.3*,·,0.0,-0.9,·,0.5,MIN6 prolif-2=-0.4
NS(=O)(=O)c1ccc(N=Nc2ccc(O)c3ncccc23)cc1,-4.5,·,-0.1,20.9,·,11.8,
CC(C)Oc1ccc(S(=O)(=O)N2CCOCC2)cc1NC(=O)C(C)Oc1ccc(F)cc1 (centres undefined),5.4,17.5,0.2,2.2,·,18.4,
Fc1ccc(OCc2nn[nH]n2)c(F)c1,7.1*,-18.3,-0.1,3.7,·,-5.1,MIN6 prolif-2=0.5
